The list is not random: actives were taken first. Their share in the collection is about 3.4%.
sPLA2-III inh: Inhibits HGIII-sPLA2 liposome hydrolysis, primary screen | Q9NZ20 | QFRET BODIPY PC-A2 liposome hydrolysis, fluorescence | inhibition, % at 12.2 µM | 0.56% of 370,000 active | AID 743126;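 active = inhibition above mean plus 3 SD of compounds lying within the high and low control bounds, cut at about 19% in these data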;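 note: 0% = median of test compound wells and 100% = no enzyme DMSO wells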
PLC-gamma1 inh: blocks human PLC-gamma1 enzyme activity | inhibition, % at 12.2 µM | purified PLC-gamma1, fluorogenic substrate, fluorescence | P19174 | 0.84% of 370,000 active; in the data active = inhibition above about 9.5%
KLK7 zymogen act: activates the human kallikrein-7 zymogen; P49862; purified proKLK7, EDANS-DABCYL substrate fluorescence; 100% is mature enzyme control, 0% vehicle; activation, % at 7 µM; 0.9% of 370,000 active; AID 652039;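 active = activation above the mean of all tested compounds plus 3 SD, computed per campaign excluding outliers beyond control limits, cut at about 13% in these data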
ADAM10 inh: inhibitors of human ADAM10; O14672; recombinant ADAM10, EDANS/DABCYL FRET peptide cleavage, 3 h; inhibition, % at 7 µM; 0.62% of 370,000 active;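 active = inhibition above a per-campaign cutoff equal to the mean of compounds falling between control-based bounds plus 3 SD, cut at about 20% in these data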;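 note: 0% = DMSO wells while the 100% control is not disclosed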
PLC-beta3 inh: PLC-beta3 (human) inhibition, primary screen | Q01970 | Purified PLC-beta3, fluorogenic substrate, fluorescence | inhibition, % at 12.2 µM | 0.18% of 370,000 active; in the data active = inhibition above about 11%;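 note: 0% = median of compound wells on plate and 100% = full blocker control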
ADAM17 inh: inhibitors of human ADAM17; recombinant ADAM17, EDANS/DABCYL FRET peptide cleavage; inhibition, % at 6.95 µM; 0.83% of 370,000 active;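 active = inhibition above the mean of compounds lying between control limits plus 3 SD, set per campaign, cut at about 8.5% in these data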;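 note: 0% = DMSO-only wells as the low control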
Target sequence (P78536 215-824 limits assumed): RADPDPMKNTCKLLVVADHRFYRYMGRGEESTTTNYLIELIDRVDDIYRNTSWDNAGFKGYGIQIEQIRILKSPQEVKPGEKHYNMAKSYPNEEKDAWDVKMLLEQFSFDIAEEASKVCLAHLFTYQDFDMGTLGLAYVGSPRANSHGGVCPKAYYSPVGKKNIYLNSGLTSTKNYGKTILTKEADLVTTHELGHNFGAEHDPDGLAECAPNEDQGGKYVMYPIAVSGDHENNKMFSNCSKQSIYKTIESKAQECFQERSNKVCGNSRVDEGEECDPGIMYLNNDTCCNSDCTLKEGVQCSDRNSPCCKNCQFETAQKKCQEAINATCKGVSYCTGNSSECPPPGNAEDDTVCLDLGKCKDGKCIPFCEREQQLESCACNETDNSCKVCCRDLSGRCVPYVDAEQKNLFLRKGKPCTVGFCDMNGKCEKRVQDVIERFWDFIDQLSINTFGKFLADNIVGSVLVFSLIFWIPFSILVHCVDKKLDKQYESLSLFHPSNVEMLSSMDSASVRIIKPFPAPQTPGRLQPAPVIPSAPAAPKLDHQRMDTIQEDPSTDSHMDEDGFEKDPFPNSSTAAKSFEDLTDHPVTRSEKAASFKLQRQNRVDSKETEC
sPLA2 confirm: human GIII-sPLA2 inhibition, confirmation; 34% of 2,000 active; inhibition, % at 12.2 µM; shares compounds with sPLA2-III inh; recombinant hGIII-sPLA2, BODIPY PC-A2 QFRET fluorescence;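 active = mean inhibition across triplicates above the hit cutoff set in the earlier primary screen, cut at about 19% in these data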;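 note: 0% = enzyme with DMSO and 100% = DMSO wells lacking enzyme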
BODIPY interf: 535nm fluorescence interference, HGIII-sPLA2 counter-screen; shares compounds with sPLA2-III inh; inhibition, % at 12.2 µM; BODIPY FL product fluorescence interference, QFRET; 8.5% of 2,000 active;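 active = average inhibition above the solvent-only control mean plus 3 SD, cut at about 6% in these data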;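 note: 0% = DMSO with substrate plus product and 100% = DMSO with substrate alone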
BODIPY interf DR: 535nm optical interference dose response, HGIII-sPLA2 counter-screen | shares compounds with sPLA2-III inh | BODIPY FL product fluorescence interference, cell-free | IC50, µM | 240 tested, under 10 active | AID 743455;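 active = IC50 at or below 10 µM; inactive = IC50 above 10 µM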
An asterisk follows results filed as active.

Screening COC(=O)[C@]12C[C@H](CC(=O)N3CCOCC3)C(=O)N(Cc3ccc4c(c3)OCO4)C1=C[C@H](COCc1ccccc1)O[C@@H]2C returned sPLA2-III inh 6, PLC-gamma1 inh -1, KLK7 zymogen act 0, ADAM10 inh -1, PLC-beta3 inh -1 and ADAM17 inh -4.
Screening Oc1ccccc1C=NNC(=S)NC1CC2C=CC1C2 (configuration not stated) returned sPLA2-III inh 21*, PLC-gamma1 inh -127, KLK7 zymogen act -49, ADAM10 inh -45, PLC-beta3 inh -172, ADAM17 inh -14, sPLA2 confirm 24* and BODIPY interf 6.
`O=C(CSc1nc2ccccc2c(=O)n1-c1ccc(F)cc1)Nc1ccc(N2CCOCC2)cc1` gave sPLA2-III inh 3, PLC-gamma1 inh -1, KLK7 zymogen act 0, ADAM10 inh 2, PLC-beta3 inh 3 and ADAM17 inh -3.
For COc1ccc(OC)c(-c2cc(C(=O)Nc3sc4c(c3C#N)CCC(C)C4)c3ccccc3n2)c1 (configuration not stated) the results were sPLA2-III inh -3, PLC-gamma1 inh -2, KLK7 zymogen act 0, ADAM10 inh -4, PLC-beta3 inh -3 and ADAM17 inh -1.
`O=S(=O)(O)c1nc2ccccc2n1Cc1ccccc1` gave sPLA2-III inh 20*, PLC-gamma1 inh 2, KLK7 zymogen act -1, ADAM10 inh -1, PLC-beta3 inh -3, ADAM17 inh -6, sPLA2 confirm 1 and BODIPY interf -3.
`Cc1cc2nc(/N=C(\N)NC(=O)N3c4ccccc4Sc4ccccc43)nc(C)c2cc1C` gave sPLA2-III inh 21*, PLC-gamma1 inh -16, KLK7 zymogen act -2, ADAM10 inh -38, PLC-beta3 inh -39, ADAM17 inh -14, sPLA2 confirm 2 and BODIPY interf 0.
CCc1nc(SCC(=O)Nc2ccc(N(C)C)cc2)c2ccccc2n1 was read as sPLA2-III inh 22*, PLC-gamma1 inh 0, KLK7 zymogen act 0, ADAM10 inh 0, PLC-beta3 inh -9, ADAM17 inh 3, sPLA2 confirm 23* and BODIPY interf -1.
`O=C1NC(=S)N(C(=O)c2ccc(F)cc2)/C1=C/c1cccnc1` gave sPLA2-III inh 20*, PLC-gamma1 inh -1, KLK7 zymogen act 0, ADAM10 inh -1, PLC-beta3 inh -8, ADAM17 inh -4, sPLA2 confirm 0 and BODIPY interf -1.
`CCSC1=NC(=O)/C(=C2/C=Cc3ccccc3N2CC)S1` gave sPLA2-III inh 21*, PLC-gamma1 inh 5, KLK7 zymogen act 0, ADAM10 inh -1, PLC-beta3 inh 3, ADAM17 inh 4, sPLA2 confirm 46* and BODIPY interf 9.6*.
`CC(C1CC2CCC1C2)N1CC(O)=C(c2nc3ccccc3[nH]2)C1=N` (configuration not stated) gave sPLA2-III inh 28*, PLC-gamma1 inh -21, KLK7 zymogen act 0, ADAM10 inh -7, PLC-beta3 inh -33, ADAM17 inh -5, sPLA2 confirm 21* and BODIPY interf -4.
Screening O=C(Nc1ccc(F)c(Cl)c1)c1cc(C2CCCCN2C(=O)c2ccc(Cl)cc2)on1 (configuration not stated) returned sPLA2-III inh -3, PLC-gamma1 inh -2, KLK7 zymogen act 1, ADAM10 inh -3, PLC-beta3 inh 3 and ADAM17 inh -1.
Screening Cc1c[nH]c2cccc(-c3cccc4ccccc34)c12 returned sPLA2-III inh -17, PLC-gamma1 inh -20, KLK7 zymogen act 0, ADAM10 inh -20, PLC-beta3 inh -32 and ADAM17 inh -9.
For CCSC(=S)c1c(C)[nH]n(-c2ccccc2)c1=O the results were sPLA2-III inh 19*, PLC-gamma1 inh 5, KLK7 zymogen act 0, ADAM10 inh 4, PLC-beta3 inh -7, ADAM17 inh -1, sPLA2 confirm 12 and BODIPY interf -1.
Cc1onc(-c2c(Cl)cccc2Cl)c1C(=O)N/N=C(\N)COc1ccc(Cl)cc1 was read as sPLA2-III inh 28*, PLC-gamma1 inh 5, KLK7 zymogen act 0, ADAM10 inh 0, PLC-beta3 inh -1, ADAM17 inh 4, sPLA2 confirm 31*, BODIPY interf 0 and BODIPY interf DR >122.
Screening COc1ccc(-n2c(COc3ccccc3)nnc2SCC(=O)Nc2ccc3c(c2)OCCO3)cc1 returned sPLA2-III inh -43, PLC-gamma1 inh 2, KLK7 zymogen act 0, ADAM10 inh 16, PLC-beta3 inh -1 and ADAM17 inh 8.
`Cc1ccc(OCC(=O)N2CCC3(CC2)CC(=O)c2ccccc2O3)cc1` gave sPLA2-III inh -1, PLC-gamma1 inh -15, KLK7 zymogen act 1, ADAM10 inh -83, PLC-beta3 inh -23 and ADAM17 inh -25.
Screening Cc1ccc(S(=O)(=O)NCCC(=O)N2CC(C)OC(C)C2)cc1 (configuration not stated) returned sPLA2-III inh 22*, PLC-gamma1 inh 6, KLK7 zymogen act 1, ADAM10 inh -13, PLC-beta3 inh -6, ADAM17 inh -1, sPLA2 confirm 1 and BODIPY interf -8.
CCOC(=O)c1sc(NC(=O)CC)nc1C was read as sPLA2-III inh -2, PLC-gamma1 inh 3, KLK7 zymogen act 0, ADAM10 inh -4, PLC-beta3 inh 5 and ADAM17 inh -1.
For OCCOCCn1c(C(CO)Nc2nc(-c3cccc(Br)c3)cs2)nc2ccccc21 (configuration not stated) the results were sPLA2-III inh -16, PLC-gamma1 inh 2, KLK7 zymogen act 1, ADAM10 inh 2, PLC-beta3 inh 1 and ADAM17 inh 3.
Cc1ccc(OCCN2CCN(C)CC2)c([N+](=O)[O-])c1 was read as sPLA2-III inh 22*, PLC-gamma1 inh 3, KLK7 zymogen act 0, ADAM10 inh -20, PLC-beta3 inh 0, ADAM17 inh -6, sPLA2 confirm -1 and BODIPY interf -5.
Screening O=C(NCCCc1ccccc1)O[C@@H]1CC[C@@]23CCCN2C(=O)CCC[C@H]3C1 returned sPLA2-III inh 0, PLC-gamma1 inh 4, ADAM10 inh 5, PLC-beta3 inh 1 and ADAM17 inh 1.
For CC(=O)N1CCN(c2cc(C)nc3nc(C)nn23)CC1 the results were sPLA2-III inh 3, PLC-gamma1 inh -6, KLK7 zymogen act 0, ADAM10 inh 1, PLC-beta3 inh -4 and ADAM17 inh -1.

Compound activity as filed in PubChem BioAssay.
